For nine compounds, composite z-score and z-score results are on record in PubChem BioAssay.

The nature of assay [1]: small molecules captured by biotinylated probe aFSTL3 – biochemical, small-molecule microarray, fluorescence 635/667, stem cell growth factor project, primary screen (AID 1064).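 Further: measures binding of the biotinylated anti-FSTL3 antibody to printed compounds.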 The conditions noted are these: higher = more signal.
Assay [2] can be described thus: binders from COS7 lysate, DM2A8 probe, primary screen, torsin A project, cell lysate, small-molecule microarray, fluorescence 635/667 (AID 1065). The conditions noted are these: higher = more signal, COS7 lysate expressing mutant human TOR1A.
Assay [3] can be described thus: small molecules captured by biotinylated probe aFGF2 – biochemical, small-molecule microarray, fluorescence 635/667, stem cell growth factor project, primary screen (AID 1067).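 Further: measures binding of biotinylated aFGF2 protein to printed compounds on slides; z-score merges feature fluorescence and signal-to-noise across triplicate slides.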 The conditions noted are these: higher = more signal.
Assay [4] can be described thus: small molecules captured by biotinylated probe aFGF10 – biochemical, small-molecule microarray, fluorescence 635/667, stem cell growth factor project, primary screen (AID 1071).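 Further: score merges 667 nm spot intensity and signal to noise from triplicate slides.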 As to conditions: higher = more signal.
For assay [5], the target named is Neurogenic locus notch homolog protein 2 (Homo sapiens) (UniProt Q04721). As to the kind of experiment: small molecules binding Notch2 protein – biochemical, small-molecule microarray, 635 nm fluorescence, stem cell growth factors, primary screen (AID 1073). As to conditions: higher = more signal.
Sequence of Neurogenic locus notch homolog protein 2 (Homo sapiens) (Q04721 whole entry, looked up, canonical isoform): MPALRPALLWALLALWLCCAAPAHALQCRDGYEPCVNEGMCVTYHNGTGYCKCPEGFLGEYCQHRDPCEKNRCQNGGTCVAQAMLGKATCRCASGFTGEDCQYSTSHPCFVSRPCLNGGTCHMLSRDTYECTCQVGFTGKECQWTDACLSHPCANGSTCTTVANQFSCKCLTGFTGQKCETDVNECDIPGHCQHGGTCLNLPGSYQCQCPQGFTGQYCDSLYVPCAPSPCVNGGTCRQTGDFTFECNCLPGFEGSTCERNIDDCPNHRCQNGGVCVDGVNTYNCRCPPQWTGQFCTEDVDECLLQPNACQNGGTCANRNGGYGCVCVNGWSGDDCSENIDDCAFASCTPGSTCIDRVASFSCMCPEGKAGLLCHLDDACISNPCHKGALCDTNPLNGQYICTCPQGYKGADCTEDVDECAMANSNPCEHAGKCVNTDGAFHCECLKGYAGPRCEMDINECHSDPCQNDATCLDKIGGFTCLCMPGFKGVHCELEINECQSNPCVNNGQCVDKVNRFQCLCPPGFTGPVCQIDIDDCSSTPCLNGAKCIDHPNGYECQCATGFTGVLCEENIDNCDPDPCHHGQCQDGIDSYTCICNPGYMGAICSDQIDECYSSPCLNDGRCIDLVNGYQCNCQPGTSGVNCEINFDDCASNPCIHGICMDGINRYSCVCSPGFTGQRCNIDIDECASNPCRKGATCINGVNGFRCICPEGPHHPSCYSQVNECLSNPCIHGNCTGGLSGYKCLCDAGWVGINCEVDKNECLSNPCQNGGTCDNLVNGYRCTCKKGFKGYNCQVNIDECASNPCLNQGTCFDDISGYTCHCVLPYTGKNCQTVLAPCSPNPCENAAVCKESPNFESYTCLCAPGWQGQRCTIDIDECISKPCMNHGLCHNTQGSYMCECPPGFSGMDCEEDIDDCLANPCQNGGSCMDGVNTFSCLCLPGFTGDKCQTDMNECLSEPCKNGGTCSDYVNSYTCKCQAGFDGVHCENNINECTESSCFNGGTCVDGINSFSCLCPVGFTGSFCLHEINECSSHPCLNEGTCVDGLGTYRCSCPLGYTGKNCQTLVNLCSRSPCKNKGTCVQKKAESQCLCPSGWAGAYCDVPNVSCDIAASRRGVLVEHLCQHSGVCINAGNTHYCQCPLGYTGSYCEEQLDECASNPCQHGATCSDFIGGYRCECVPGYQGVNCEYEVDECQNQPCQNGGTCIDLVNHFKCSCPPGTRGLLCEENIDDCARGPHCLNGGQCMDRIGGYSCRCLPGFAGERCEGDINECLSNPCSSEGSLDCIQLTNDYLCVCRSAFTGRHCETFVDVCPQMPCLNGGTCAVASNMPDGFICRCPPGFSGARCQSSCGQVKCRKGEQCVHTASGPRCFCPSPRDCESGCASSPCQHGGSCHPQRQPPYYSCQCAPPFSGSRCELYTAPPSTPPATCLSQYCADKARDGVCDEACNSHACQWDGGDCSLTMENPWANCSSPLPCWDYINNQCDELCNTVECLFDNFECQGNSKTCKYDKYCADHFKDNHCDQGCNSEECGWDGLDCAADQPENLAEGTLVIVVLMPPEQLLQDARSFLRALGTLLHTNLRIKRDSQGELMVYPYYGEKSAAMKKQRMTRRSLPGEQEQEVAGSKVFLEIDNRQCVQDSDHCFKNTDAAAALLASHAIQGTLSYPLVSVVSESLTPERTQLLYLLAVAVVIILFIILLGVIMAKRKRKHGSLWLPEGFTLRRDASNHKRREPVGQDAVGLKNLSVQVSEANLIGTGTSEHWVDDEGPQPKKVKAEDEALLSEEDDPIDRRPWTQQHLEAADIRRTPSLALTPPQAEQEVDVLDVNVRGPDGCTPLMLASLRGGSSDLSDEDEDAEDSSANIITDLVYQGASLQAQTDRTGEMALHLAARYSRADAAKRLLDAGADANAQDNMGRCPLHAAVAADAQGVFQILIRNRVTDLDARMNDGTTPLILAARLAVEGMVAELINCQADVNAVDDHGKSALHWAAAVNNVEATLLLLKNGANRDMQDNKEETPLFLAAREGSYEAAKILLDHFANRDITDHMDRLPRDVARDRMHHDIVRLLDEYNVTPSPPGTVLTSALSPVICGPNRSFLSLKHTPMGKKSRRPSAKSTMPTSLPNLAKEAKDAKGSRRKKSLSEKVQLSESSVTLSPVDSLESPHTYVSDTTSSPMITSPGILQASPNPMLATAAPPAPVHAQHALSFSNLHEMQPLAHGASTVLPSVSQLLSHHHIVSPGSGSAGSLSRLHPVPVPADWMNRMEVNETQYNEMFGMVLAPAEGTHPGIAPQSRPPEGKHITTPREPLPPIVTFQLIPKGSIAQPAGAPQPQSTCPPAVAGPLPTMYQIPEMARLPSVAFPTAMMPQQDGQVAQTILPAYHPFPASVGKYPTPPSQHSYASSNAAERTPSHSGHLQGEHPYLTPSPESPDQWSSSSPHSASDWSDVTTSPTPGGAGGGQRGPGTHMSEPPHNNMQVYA
The target of assay [6] is Pro-neuregulin-1, membrane-bound isoform (Homo sapiens) (UniProt Q02297). The assay is described as follows: small molecules binding neuregulin-1 protein – biochemical, small-molecule microarray, fluorescence 635/667, psychiatric disease protein project, primary screen (AID 1075).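 Further: score combines 667 nm spot fluorescence with signal to noise.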 As to conditions: NRG1 binding, 635 nm fluorescence, higher = more signal.
Assay [7] deals with Neuregulin-1 EGF-like domain. The assay is described as follows: small molecules binding NRG1 EGF domain – biochemical, small-molecule microarray, 635 nm fluorescence, primary screen (AID 1081).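 Further: binding of the protein to compounds printed on small-molecule microarray slides.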 As to conditions: higher = more signal.
Assay [8] in a line: FRG1 expression reporter modulators in myotubes – cell-based, C2C12 myotubes, firefly/Renilla luciferase, luminescence, FRG1 inhibition for FSHD, primary screen (AID 1084). As to conditions: FRG1 promoter luciferase, higher = more signal, called active from +8 up or from −8 down.
A short description of assay [9]: small molecules captured by biotinylated probe aFST – biochemical, small-molecule microarray, fluorescence 635/667, stem cell growth factor project, primary screen (AID 1086).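 Further: score merges 667 nm fluorescence with signal-to-noise of each printed compound spot.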 The conditions noted are these: higher = more signal.
A short description of assay [10]: binders of probe aHhip on microarray, primary screen, stem cell growth factor project, biochemical, small-molecule microarray, fluorescence 635/667 (AID 1087).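 Further: score merges spot fluorescence at 667nm with spot signal to noise ratio.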 The conditions noted are these: higher = more signal.
Assay [11] relates to PRMT1 (protein arginine N-methyltransferase 1). As to the kind of experiment: small molecules binding arginine methyltransferase PRMT1 – biochemical, small-molecule microarray, 635 nm fluorescence, primary screen (AID 1088).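 Further: binding of Prmt1 protein to compounds spotted on small-molecule microarray slides.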 The conditions noted are these: higher = more signal.
A short description of assay [12]: growth effects on S. cerevisiae YJM789 – YJM789 clinical isolate, OD600, 24 h, basal, primary screen (AID 1089).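 Further: growth of clinical yeast isolate S. cerevisiae YJM 789 seeded 1000 cells per well; test concentration not given here.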 The conditions noted are these: higher = more signal, called active from +8 up or from −8 down.
Assay [13] can be described thus: S. pombe growth modifiers, basal conditions – strain 972, OD600, 24 h, no modulator, primary screen (AID 1090).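 Further: basal condition with compound alone and no growth modifier present; test concentration not given here.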 The conditions noted are these: S. pombe 972 growth, higher = more signal, called active from +8 up or from −8 down.
A short description of assay [14]: budding yeast growth modifiers under rapamycin – strain BY4716, OD600, 96 h, primary screen (AID 1091). Further: test concentration not given here. The conditions noted are these: S. cerevisiae BY4716 + rapamycin, higher = more signal, called active from +8 up or from −8 down.
Assay [15] deals with Torsin-1A-interacting protein 2 (Homo sapiens) (UniProt Q8NFQ8). The assay is described as follows: small molecules binding lysate-expressed LULL1 – cell lysate, human LULL1 lysate, 635/667 nm fluorescence, primary screen (AID 1092).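 Further: probe is lysate of COS7 cells overexpressing human LULL1; score merges per-feature 667 nm fluorescence with signal-to-noise.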 As to conditions: small-molecule microarray, hLULL1 lysate binding, 635 nm fluorescence; higher = more signal.
The nature of assay [16]: optical density change of DRC41 E. coli – strain DRC41, OD650, 24 h, E. coli filamentation project, primary screen (AID 1093).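 Further: MC1000 strain lacking acrAB efflux and sulA so SOS filamentation is blocked; test concentration not given here.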 The conditions noted are these: E. coli DRC41 growth, higher = more signal, called active from +8 up or from −8 down.
The nature of assay [17]: probe aLefty2 binding to arrayed compounds – biochemical, biotinylated probe, 635/667 nm fluorescence, primary screen (AID 1094).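 Further: score merges spot fluorescence near 667 nm with spot signal-to-noise ratio.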 The conditions noted are these: small-molecule microarray, higher = more signal.
Assay [18] deals with Noggin (protein binding on small-molecule microarray). As to the kind of experiment: small molecules binding Noggin protein – biochemical, 635/667 nm fluorescence, primary screen (AID 1095).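 Further: score merges 667 nm feature fluorescence with signal to noise over triplicate slides.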 As to conditions: 635 nm fluorescence, higher = more signal.
In assay [19] the target is Neurogenic locus notch homolog protein 3 (Homo sapiens) (UniProt Q9UM47). As to the kind of experiment: small molecules binding NOTCH3 protein – biochemical, 635/667 nm fluorescence, primary screen (AID 1096). As to conditions: small-molecule microarray, 635 nm fluorescence, higher = more signal.
Sequence of Neurogenic locus notch homolog protein 3 (Homo sapiens) (Q9UM47 whole entry, looked up): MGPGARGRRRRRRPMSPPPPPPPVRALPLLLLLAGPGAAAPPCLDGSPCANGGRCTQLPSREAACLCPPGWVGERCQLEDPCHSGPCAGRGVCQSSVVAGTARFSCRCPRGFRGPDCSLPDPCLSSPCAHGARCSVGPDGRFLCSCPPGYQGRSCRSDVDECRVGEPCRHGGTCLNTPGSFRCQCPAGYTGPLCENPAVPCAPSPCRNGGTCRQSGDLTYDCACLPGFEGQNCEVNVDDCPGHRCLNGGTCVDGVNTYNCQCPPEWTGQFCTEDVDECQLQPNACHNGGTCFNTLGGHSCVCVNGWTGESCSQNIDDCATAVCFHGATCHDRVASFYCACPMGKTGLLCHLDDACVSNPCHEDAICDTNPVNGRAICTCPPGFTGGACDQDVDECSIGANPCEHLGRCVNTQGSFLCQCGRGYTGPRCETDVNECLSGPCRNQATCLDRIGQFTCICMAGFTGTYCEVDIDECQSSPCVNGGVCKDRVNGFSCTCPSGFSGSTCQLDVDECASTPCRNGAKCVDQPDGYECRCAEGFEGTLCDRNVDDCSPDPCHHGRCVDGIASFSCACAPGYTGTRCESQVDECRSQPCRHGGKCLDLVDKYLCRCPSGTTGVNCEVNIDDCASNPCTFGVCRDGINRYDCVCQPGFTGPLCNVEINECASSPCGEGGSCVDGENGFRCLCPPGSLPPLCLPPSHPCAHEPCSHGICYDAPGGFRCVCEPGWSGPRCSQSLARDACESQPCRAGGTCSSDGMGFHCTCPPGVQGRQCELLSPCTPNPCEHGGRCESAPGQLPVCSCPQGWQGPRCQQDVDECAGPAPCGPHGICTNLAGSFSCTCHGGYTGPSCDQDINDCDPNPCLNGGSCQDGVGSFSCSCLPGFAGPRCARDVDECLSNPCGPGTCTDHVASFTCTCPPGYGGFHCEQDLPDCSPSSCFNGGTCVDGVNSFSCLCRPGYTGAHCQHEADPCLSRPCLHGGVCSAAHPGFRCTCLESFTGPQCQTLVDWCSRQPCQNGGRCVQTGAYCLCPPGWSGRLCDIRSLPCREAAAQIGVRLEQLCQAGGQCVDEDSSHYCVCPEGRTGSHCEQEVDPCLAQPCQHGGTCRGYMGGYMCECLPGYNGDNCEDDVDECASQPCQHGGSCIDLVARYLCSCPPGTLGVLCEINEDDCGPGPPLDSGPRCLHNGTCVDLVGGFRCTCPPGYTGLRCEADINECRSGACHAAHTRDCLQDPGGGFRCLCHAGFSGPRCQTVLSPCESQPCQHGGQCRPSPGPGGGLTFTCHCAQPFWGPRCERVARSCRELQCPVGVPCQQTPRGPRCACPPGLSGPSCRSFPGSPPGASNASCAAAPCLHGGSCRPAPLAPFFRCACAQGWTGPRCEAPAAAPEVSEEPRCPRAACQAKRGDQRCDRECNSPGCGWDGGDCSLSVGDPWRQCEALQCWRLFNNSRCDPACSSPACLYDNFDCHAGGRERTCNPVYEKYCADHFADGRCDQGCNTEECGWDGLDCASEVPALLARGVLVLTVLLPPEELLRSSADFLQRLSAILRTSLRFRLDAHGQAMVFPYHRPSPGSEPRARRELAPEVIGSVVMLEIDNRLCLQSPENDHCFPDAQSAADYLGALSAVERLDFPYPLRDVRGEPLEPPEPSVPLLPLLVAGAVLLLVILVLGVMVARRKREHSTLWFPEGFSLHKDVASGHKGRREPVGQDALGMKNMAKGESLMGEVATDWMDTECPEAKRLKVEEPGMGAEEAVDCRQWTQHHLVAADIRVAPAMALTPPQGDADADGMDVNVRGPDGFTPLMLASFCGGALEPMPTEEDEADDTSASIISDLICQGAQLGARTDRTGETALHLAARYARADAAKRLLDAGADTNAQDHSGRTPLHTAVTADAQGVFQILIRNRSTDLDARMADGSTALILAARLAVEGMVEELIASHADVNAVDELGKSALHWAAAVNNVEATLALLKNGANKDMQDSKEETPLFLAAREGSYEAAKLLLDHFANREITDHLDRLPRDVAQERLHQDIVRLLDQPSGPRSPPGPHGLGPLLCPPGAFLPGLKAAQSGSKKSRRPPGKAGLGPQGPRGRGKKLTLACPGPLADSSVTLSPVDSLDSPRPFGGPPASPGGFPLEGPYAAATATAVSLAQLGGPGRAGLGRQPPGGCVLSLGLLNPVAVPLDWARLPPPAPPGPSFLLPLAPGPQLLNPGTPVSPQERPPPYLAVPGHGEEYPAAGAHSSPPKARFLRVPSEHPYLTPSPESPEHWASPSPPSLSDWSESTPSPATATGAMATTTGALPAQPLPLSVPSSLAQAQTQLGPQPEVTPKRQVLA
Assay [20] is described as follows: probe aEGFR binding to arrayed compounds – biochemical, biotinylated probe, 635/667 nm fluorescence, primary screen (AID 1097).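 Further: probe is a biotinylated anti-EGFR antibody binding compounds printed on slides; score combines fluorescence near 667 nm and signal to noise of each spot.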 As to conditions: small-molecule microarray, higher = more signal.

Activity calls are given as the source filed them.

As for `COc1ccc([Si](C)(C)[C@H]2[C@H](CC(=O)N(CCO)Cc3ccccc3)O[C@@]3(C(=O)N(Cc4cccc(N5CCC5=O)c4)c4ccccc43)[C@@H]2C)cc1`, the composite z-score was 0.0204 in assay [1]; 0.906 in assay [2]; -0.131 in [3]; 0.55 in [4]; 0.629 in assay [5]; 1.18 in assay [6]. The composite z-score is 1.07 in assay [7]; -0.194 in [9]; -0.13 in assay [10]; 1.39 in [11]; 1.64 in assay [15]; -0.0188 in [17]. Moreover, the composite z-score in [18] is 0.847; in assay [19], 0.976; in assay [20] it was -0.0334. In addition, the z-score in assay [8] was -1.55 (inactive); in assay [12] it was -0.763 (inactive); in assay [13] it was -0.509 (inactive); in [14], 1.16 (inactive); in [16], 2.57 (inactive).

For `O=C1C[C@]2(c3ccc([N+](=O)[O-])cc3)C(=O)N(CC(F)(F)F)c3cc(CO)ccc3[C@H]2N1CC12CC3CC(CC(C3)C1)C2`, the composite z-score is -0.127 in assay [1]; 0.0228 in assay [2]; -0.101 in assay [3]; 0.0063 in [4]; -0.284 in assay [5]; -0.0962 in assay [6]. Moreover, the composite z-score in [7] is 0.988; in [9], 0.0443; in assay [10] it was -0.249; in [11], 1.08; in [15] it was 2.49; in assay [17], -0.145. Moreover, the composite z-score in assay [18] is 0.363; in [19], -0.234; in assay [20] it was -0.0972. Besides, the z-score is -0.659 (inactive) in [8]; 0.116 (inactive) in assay [12]; 1.21 (inactive) in assay [13]; -1.69 (inactive) in [14]; -0.577 (inactive) in assay [16].

On to `O=C1O[C@H](c2ccccc2)[C@H](c2ccccc2)N2[C@H]1[C@@H](C(=O)O)[C@]1(C(=O)Nc3ccc(C#CC4(O)CCCCCC4)cc31)[C@H]2c1ccc(OCCO)cc1`, for which the composite z-score in assay [1] is -0.133; in assay [2], -0.337; in assay [3], 0.0201; in [4], 0.564; in [5] it was 0.263; in [6] it was 1.85. Moreover, the composite z-score was 1.14 in assay [7]; 1.07 in assay [9]; -0.0994 in assay [10]; 1.37 in [11]; 3.58 in [15]; -0.124 in assay [17]. Moreover, the composite z-score in assay [18] is -0.338; in assay [19], 0.528; in assay [20], -0.216. Moreover, the z-score is 1.11 (inactive) in [8]; 2.28 (inactive) in assay [12]; 0.219 (inactive) in assay [13]; 0.124 (inactive) in assay [14]; -0.831 (inactive) in assay [16].

Regarding `O=C1O[C@@H](c2ccccc2)[C@@H](c2ccccc2)N2[C@@H](c3ccc(O)cc3)[C@]3(C(=O)Nc4ccc(C#CC5(O)CCCCCC5)cc43)[C@@H](C(=O)N3CCCCCCC3)[C@H]12`, the composite z-score in assay [1] came out at 2.55; in assay [2], 2; in assay [3] it was 0.764; in assay [4], 0.876; in [5], 1.66; in assay [6], 2.49. The composite z-score stood at 1.27 in [7]; 2.79 in [9]; 0.67 in [10]; 1.54 in assay [11]; 4.45 in assay [15]; 1.42 in [17]. The composite z-score in assay [18] was 2.41; in assay [19], 1.07; in [20], 1.24. Besides, the z-score is -0.849 (inactive) in assay [8]; 1.16 (inactive) in assay [12]; 0.321 (inactive) in assay [13]; 2.09 (inactive) in assay [14]; 0.26 (inactive) in assay [16].

`COc1ccc(NN2C(C(O)c3ccc(OC)c(OCc4ccccc4)c3)C=CC3C(=O)N(C4CCCCC4)C(=O)C32)cc1` (stereo not given): the composite z-score is 0.243 in assay [1]; -0.116 in assay [2]; 0.136 in [3]; 0.395 in assay [4]; 1.56 in assay [5]; 1.4 in assay [6]. Further, the composite z-score is 0.936 in [7]; 0.857 in [9]; 0.0749 in [10]; 1.3 in assay [11]; 3.24 in assay [15]; 0.0225 in assay [17]. The composite z-score in assay [18] is 0.181; in assay [19], 1.05; in assay [20], -0.0688. Besides, the z-score in assay [8] is 0.0498 (inactive); in [12] it was -0.352 (inactive); in [13], 0.225 (inactive); in assay [14], -0.724 (inactive); in assay [16] it was 0.644 (inactive).

Regarding `O=C1C[C@@](C(=O)NC2CC2)(c2ccc([N+](=O)[O-])cc2)[C@@H](c2ccc(CO)cc2)N1CC12CC3CC(CC(C3)C1)C2`, the composite z-score in [1] is -0.0569; in [2], -0.121; in assay [3], -0.0111; in assay [4], 0.214; in [5], 1.4; in [6] it was 0.707. Further, the composite z-score was 0.745 in assay [7]; 0.424 in assay [9]; -0.136 in assay [10]; 1.27 in [11]; 1.61 in [15]; 0.0469 in assay [17]. Moreover, the composite z-score in assay [18] is 0.883; in assay [19], 1.14; in assay [20], -0.0485. The z-score was -0.962 (inactive) in [8]; -0.632 (inactive) in [12]; -1.06 (inactive) in assay [13]; 0.122 (inactive) in assay [14]; 0.587 (inactive) in assay [16].

For `COCCOC(=O)N1C(=O)[C@@]2(c3cc(C#CCC(C(=O)OC)C(=O)OC)ccc31)[C@H](c1ccc(O)cc1)N1[C@H](c3ccccc3)[C@H](c3ccccc3)OC(=O)[C@H]1[C@@H]2C(N)=O`, the composite z-score in assay [1] is -0.239; in assay [2], 0.365; in [3], 0.0661; in assay [4], 1.11; in assay [5], 1.1; in assay [6], 0.328. The composite z-score in assay [7] is 1.32; in assay [9], 0.404; in assay [10], -0.124; in [11], 1.28; in [15], 3.06; in assay [17], 0.216. In addition, the composite z-score in assay [18] was 0.604; in assay [19] it was 0.828; in assay [20] it was 0.0717. The z-score in [8] was -0.4 (inactive); in assay [12], -0.151 (inactive); in assay [13], 0.431 (inactive); in assay [14], 0.291 (inactive); in [16], -0.138 (inactive).

On to `CCCCC=C[C@@H](NC(=O)c1ccco1)c1ccccc1`, for which the composite z-score was -0.0252 in [1]; 0.0908 in [2]; 0.0603 in assay [3]; 0.372 in assay [4]; 0.929 in assay [5]; 0.783 in assay [6]. Moreover, the composite z-score in assay [7] was -0.628; in assay [9], 0.199; in [10] it was 0.525; in assay [11], -0.568; in assay [15], 0.539; in [17], -0.0251. Besides, the composite z-score in [18] came to 0.103; in assay [19], 0.657; in assay [20], 0.0836. Further, the z-score in assay [8] is 1.36 (inactive); in assay [12] it was 0.529 (inactive); in [13] it was 1 (inactive); in [14], 1.92 (inactive); in assay [16] it was -0.675 (inactive).

As for `CC(C)N1C(=O)[C@@]2(c3ccc([N+](=O)[O-])cc3)CC(=O)N(CC34CC5CC(CC(C5)C3)C4)[C@@H]2c2ccc(CO)cc21`, the composite z-score was -0.448 in assay [1]; -1.26 in assay [2]; -0.188 in assay [3]; -0.373 in assay [4]; -1.16 in assay [5]; -0.34 in assay [6]. The composite z-score in assay [7] is -0.867; in [9] it was -0.39; in assay [10] it was -0.164; in [11], 0.788; in assay [15], -0.0313; in assay [17], -0.253. In addition, the composite z-score in [18] was -0.337; in assay [19] it was 0.272; in assay [20], -0.162. In addition, the z-score in assay [8] was 0.63 (inactive); in [12], 0.759 (inactive); in assay [13], 0.652 (inactive); in [14] it was -0.975 (inactive); in assay [16] it was -0.0342 (inactive).
